We go through 16 molecules from PubChem BioAssay (NCI).

This is part of a sample that, as a whole, favours compounds with a hit. Of some 83,000 tested, about 20% had one in any assay.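 Interpretation: 100, growth as untreated; towards 0, rising growth inhibition; 0, no net growth; 0 to -100, cell death. Compounds scoring below 10 were considered active.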 Unmarked numbers belong to inactive results. Activity calls are given as the source filed them.

Some test systems named below: HCT-15 colon; HT29 colon; SNB-75 CNS; SNB-19 CNS; U251 CNS; PC-3 prostate; UACC-62 melanoma; LOX IMVI melanoma; SK-MEL-28 melanoma; SK-MEL-5 melanoma.
What all share (assay): NCI-60 one-dose screen, 48 h (100 = growth as untreated, 0 = no growth, -100 = all killed)
What all share (settings): 10 µM unless noted

As for `O=C(N/N=C/c1ccc2c(c1)OCO2)c1cnn2c1NC(c1ccccc1)C2` (configuration not stated), the growth in the experiment on HCT-15 colon is 28%; in the experiment on HT29 colon, 26.7%; in the experiment with SNB-75 CNS, 54.8%; in the experiment with SNB-19 CNS, 62.9%; in the experiment with U251 CNS it was 69.6%; in the experiment on PC-3 prostate, 50.2%. Moreover, the growth is 32.7% in the experiment on UACC-62 melanoma, 26.4% in the experiment with LOX IMVI melanoma and 71.8% in the experiment with SK-MEL-28 melanoma.
As to `COc1ccc(-c2csc3c2-n2cccc2C3=O)cc1O`, the growth in the experiment with HCT-15 colon was 17.4%; in the experiment with HT29 colon it was 23.9%; in the experiment on SNB-75 CNS, 46.5%; in the experiment on SNB-19 CNS it was 41.4%; with U251 CNS it was 4.86% (active); in the experiment on PC-3 prostate, 17.2%. For the same molecule, the growth in the experiment on UACC-62 melanoma is 29.4%; in the experiment with LOX IMVI melanoma it was 22.5%; with SK-MEL-28 melanoma, 61.5%.
Regarding `N#CC1=C(N)Oc2cc(N)ccc2C1c1ccc(F)cc1` (configuration not stated), the growth in the experiment with HCT-15 colon was 46.9%; with HT29 colon, 46.4%; with SNB-75 CNS it was 67.2%; in the experiment with SNB-19 CNS, 81.1%; in the experiment on U251 CNS, 83.4%; in the experiment on PC-3 prostate it was 90.8%. The growth in the experiment on UACC-62 melanoma is 74.7%; in the experiment with LOX IMVI melanoma it was 78.1%.
As to `O=C1C(Cl)=C(NCCCN2CCOCC2)C(=O)c2ccccc21`, the growth is 79.5% in the experiment with HCT-15 colon; 93.7% in the experiment with HT29 colon; 78.3% in the experiment on SNB-75 CNS; 91.5% with SNB-19 CNS; 98.3% with U251 CNS; 79.6% with PC-3 prostate. Besides, the growth in the experiment with UACC-62 melanoma was 94.8%; with LOX IMVI melanoma it was 54.2%; with SK-MEL-28 melanoma it was 104%.
Take `N#C/C(=C\c1ccc[nH]1)c1cc2ccccc2[nH]1`: the growth with HCT-15 colon is 50.2%; in the experiment on HT29 colon it was 80.2%; with SNB-75 CNS, 62.2%; with SNB-19 CNS, 78.5%; in the experiment on U251 CNS, 69.7%; in the experiment with PC-3 prostate, 58%. For the same molecule, the growth in the experiment with UACC-62 melanoma is 67.8%; in the experiment on LOX IMVI melanoma, 75.2%; with SK-MEL-28 melanoma, 98.5%.
Turning to `COc1ccccc1CNCCCCCCCCCCCCN1C(=O)c2ccc3c4c(ccc(c24)C1=O)C(=O)N(CCCCCCCCCCCCNCc1ccccc1OC)C3=O`, the growth was 77.7% with HCT-15 colon; 53.4% with HT29 colon; -13.3% (active) with SNB-75 CNS; 58.1% with SNB-19 CNS; -28.6% (active) with U251 CNS; 27.7% with PC-3 prostate. Further, the values for the growth in the experiment with UACC-62 melanoma and in the experiment with LOX IMVI melanoma were 105% and 56.4%, respectively.
As for `OB(O)c1ccccc1`, the growth in the experiment on HCT-15 colon is 102%; with HT29 colon, 101%; in the experiment on SNB-75 CNS, 101%; with SNB-19 CNS, 114%; with U251 CNS it was 101%; with PC-3 prostate, 101%. Also, the figures for the growth with UACC-62 melanoma, in the experiment on LOX IMVI melanoma and in the experiment on SK-MEL-28 melanoma were 109%, 101% and 117%, respectively.
For the molecule `O=C(N/N=C/c1ccc(OC(F)F)c(OC2CCCC2)c1)c1cnn2c1NC(c1ccccc1)C2` (configuration not stated), the growth in the experiment on HCT-15 colon was 51.1%; in the experiment on HT29 colon it was 81.7%; in the experiment with SNB-75 CNS, 57.6%; with SNB-19 CNS it was 79.9%; with U251 CNS, 82.1%; in the experiment on PC-3 prostate, 61.7%. For the same molecule, the growth with UACC-62 melanoma was 71.2%; in the experiment on LOX IMVI melanoma it was 68.1%; in the experiment on SK-MEL-28 melanoma, 88.7%.
On to `COc1ccc(/C=C/C(=O)N2CCC(O)CC2)cc1OC1CCCC1`, for which the growth was 102% in the experiment on HCT-15 colon; 102% in the experiment on HT29 colon; 90.2% with SNB-75 CNS; 95.7% in the experiment with SNB-19 CNS; 93% in the experiment on U251 CNS; 96.5% with PC-3 prostate. For the same molecule, the growth was 97.9% in the experiment on UACC-62 melanoma, 95.3% with LOX IMVI melanoma and 115% in the experiment on SK-MEL-28 melanoma.
`CC1CCCCN1S(=O)(=O)c1ccc(CN=C=S)cc1` (configuration not stated): the growth in the experiment with HCT-15 colon was 19.2%; with HT29 colon, 50.5%; in the experiment on SNB-75 CNS, 69.3%; with SNB-19 CNS, 77.9%; with U251 CNS, 68.8%; in the experiment with PC-3 prostate it was 74.4%. Besides, the growth with UACC-62 melanoma was 84.5%; in the experiment on LOX IMVI melanoma, 3.54% (active); with SK-MEL-28 melanoma, 88.5%.
`CCCCNNC(=O)c1ccc(Br)cc1`: the growth in the experiment with HCT-15 colon was 78.6%; in the experiment on HT29 colon it was 36.9%; in the experiment with SNB-75 CNS, 61.1%; in the experiment with SNB-19 CNS it was 76.6%; with U251 CNS, 61.9%; with PC-3 prostate it was 61.4%. The values for the growth in the experiment on UACC-62 melanoma, with LOX IMVI melanoma and in the experiment with SK-MEL-28 melanoma were 40.9%, 62.1% and 53.2%, respectively.
For the molecule `CCOc1ccc(/C=N\N2CCCCCC2)cc1OCC`, the growth was 62.1% in the experiment with HCT-15 colon; 100% with HT29 colon; 85.2% in the experiment on SNB-75 CNS; 96.2% with SNB-19 CNS; 86% in the experiment with U251 CNS; 83.1% in the experiment with SK-MEL-5 melanoma. Also, the results for the growth with UACC-62 melanoma and in the experiment with SK-MEL-28 melanoma were 75.1% and 95.5%, respectively.
As for `C[C@H]1C(=O)C23CCC1C[C@@]21O[C@@H]2C(C)(C)C=CC(=O)C23COC1=O`, the growth in the experiment on HCT-15 colon is 109%; in the experiment on HT29 colon it was 110%; with SNB-75 CNS, 83.6%; in the experiment with SNB-19 CNS, 100%; with U251 CNS, 105%; in the experiment on SK-MEL-5 melanoma it was 103%. In addition, the growth in the experiment with LOX IMVI melanoma is 93.7%; in the experiment with SK-MEL-28 melanoma, 111%.
For `O=C1/C(=C/c2ccc(F)cc2)CN(Cc2cn(CCNc3ccnc4cc(Cl)ccc34)nn2)C/C1=C\c1ccc(F)cc1`, the growth in the experiment with HCT-15 colon was -60.5% (active); in the experiment with HT29 colon it was -79.2% (active); in the experiment with SNB-75 CNS it was 50%; with SNB-19 CNS, -74.4% (active); in the experiment on U251 CNS, -91.4% (active); with SK-MEL-5 melanoma, -100% (active). The values for the growth in the experiment with LOX IMVI melanoma and in the experiment with SK-MEL-28 melanoma were -93.8% (active) and -79.7% (active), respectively.
Regarding `COc1ccc(/C=C2\CN(Cc3cn(CCCNc4ccnc5cc(Cl)ccc45)nn3)C/C(=C\c3ccc(OC)cc3)C2=O)cc1`, the growth with HCT-15 colon is 67.6%; in the experiment with HT29 colon, 14.6%; in the experiment with SNB-75 CNS, 70.1%; in the experiment with SNB-19 CNS, 72.9%; in the experiment with U251 CNS, 41.3%; in the experiment on SK-MEL-5 melanoma, 52.7%. The growth in the experiment on LOX IMVI melanoma is 35.5%; with SK-MEL-28 melanoma, 80.5%.
Take `O=C1/C(=C/c2ccc(Cl)cc2)CN(Cc2cn(CCCNc3ccnc4cc(Cl)ccc34)nn2)C/C1=C\c1ccc(Cl)cc1`: the growth in the experiment on HCT-15 colon is -74.2% (active); in the experiment with HT29 colon it was -69.6% (active); in the experiment with SNB-75 CNS, -4.46% (active); in the experiment with SNB-19 CNS it was -79.6% (active); with U251 CNS, -91.9% (active); in the experiment on SK-MEL-5 melanoma, -86.2% (active). Further, the values for the growth in the experiment on LOX IMVI melanoma and in the experiment on SK-MEL-28 melanoma were -86.2% (active) and -82.6% (active), respectively.
